For 6 compounds, composite z-score, z-score and composite Z-score results are on record in PubChem BioAssay.

Active and inactive are the calls of the source.

In experiment [1] the test system is Human papillomavirus type 1a protein E7 (residues 44-93). Nature of the experiment: small molecules binding HPV E7 44-93 – biochemical, small-molecule microarray, residues 44-93, 635 nm fluorescence, primary screen (AID 1108).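 Further: E7 fragment applied at 1 µg/mL in TBST for 1 h at 4 C; score combines spot fluorescence with its signal to noise ratio.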 The note with it: fluorescence 635 nm, higher = more signal.
The nature of experiment [2]: hepatitis C replication reporter changes, two-sided – Huh7 cells, luciferase reporter, HCV replication inhibitor project, primary screen (AID 1109).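 Further: huh7 hepatoma cells harbouring a luciferase neomycin HCV replicon reporter; luciferase luminescence as measure of HCV replicon replication; test concentration not given here.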 Particulars: Huh7 HCV replicon luciferase reporter, 48 h; higher = more signal. A general note: Reporter assays use an easily measured gene product as a stand-in for the process of interest.
Experiment [3] concerns the target Left-right determination factor 2 (Homo sapiens) (UniProt O00292). Nature of the experiment: small molecules binding LEFTY2 protein – biochemical, small-molecule microarray, 635 nm fluorescence scan, primary screen (AID 1110). Particulars: higher = more signal.
The target in experiment [4] is Calmodulin-1 (Homo sapiens) (UniProt P0DP23). Nature of the experiment: small molecules binding calmodulin-1 with EGTA – biochemical, small-molecule microarray, Cy5-labelled CALM1, profiling panel (AID 1111).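 Further: labelled calmodulin applied in Tris saline Tween buffer holding calcium plus EGTA and DTT.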 The note with it: Cy5-CALM1 binding fluorescence, higher = more signal.
Experiment [5] shares this target. Nature of the experiment: small molecules binding Ca-loaded calmodulin-1 – biochemical, small-molecule microarray, Cy5-labelled CALM1, plus calcium, artefact control for SMM control-protein annotation, profiling panel (AID 1112).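 Further: score merges spot fluorescence with signal to noise from triplicate slides.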 Particulars: Cy5-CALM1 binding fluorescence, higher = more signal.
Experiment [6] in a line: probe aWnt5a binding to arrayed compounds – biochemical, biotinylated probe, 635/667 nm fluorescence, primary screen (AID 1113).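 Further: score merges 667 nm fluorescence intensity with signal-to-noise per printed feature.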 The note with it: small-molecule microarray, higher = more signal.
Experiment [7] in a line: probe aShh binding to arrayed compounds – biochemical, biotinylated probe, 635/667 nm fluorescence, primary screen (AID 1114).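 Further: probe is biotin-labelled aShh protein from a stem cell growth factor screen; measures binding of labelled protein to compounds printed on the slide; score merges feature fluorescence at 667 nm with signal-to-noise.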 Particulars: small-molecule microarray, higher = more signal.
The nature of experiment [8]: probe aNog binding to arrayed compounds – biochemical, biotinylated probe, 635/667 nm fluorescence, primary screen (AID 1115).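 Further: probe is biotinylated aNog protein used at 0.15 µg/mL for 1 h at 4 C; z-score combines 667 nm fluorescence of each spot with its signal to noise.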 The note with it: small-molecule microarray, higher = more signal.
For experiment [9], the target named is Torsin-1A-interacting protein 1 (Homo sapiens) (UniProt Q5JTV8). Nature of the experiment: compound microarray binding of lysate hLAP1 – cell lysate, small-molecule microarray, COS7 lysate, 635/667 nm fluorescence, primary screen (AID 1116). Particulars: 635 nm fluorescence, higher = more signal.
Chain of Torsin-1A-interacting protein 1 (Homo sapiens) (Q5JTV8 whole entry, looked up): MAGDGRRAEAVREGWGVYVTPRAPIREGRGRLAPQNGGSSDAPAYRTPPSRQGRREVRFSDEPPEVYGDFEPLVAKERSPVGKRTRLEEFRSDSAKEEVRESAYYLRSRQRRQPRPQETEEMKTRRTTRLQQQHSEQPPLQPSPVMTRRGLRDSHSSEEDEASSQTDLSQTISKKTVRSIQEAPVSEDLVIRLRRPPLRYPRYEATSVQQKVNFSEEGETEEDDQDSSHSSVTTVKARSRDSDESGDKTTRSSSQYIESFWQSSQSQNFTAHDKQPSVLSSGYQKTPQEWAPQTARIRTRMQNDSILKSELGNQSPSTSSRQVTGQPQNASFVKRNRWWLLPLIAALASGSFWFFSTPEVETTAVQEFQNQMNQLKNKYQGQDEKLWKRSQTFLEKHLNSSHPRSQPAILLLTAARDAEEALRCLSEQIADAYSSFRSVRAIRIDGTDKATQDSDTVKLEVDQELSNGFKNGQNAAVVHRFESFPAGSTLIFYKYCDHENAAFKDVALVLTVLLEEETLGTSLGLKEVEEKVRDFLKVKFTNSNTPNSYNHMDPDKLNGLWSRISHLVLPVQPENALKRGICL
Experiment [10] has as its target Alpha-bungarotoxin (Bungarus multicinctus) (UniProt P60615). Nature of the experiment: compounds binding labelled alpha-BTX control protein – biochemical, small-molecule microarray, Alexa647 label, 635/667 nm fluorescence, artefact control for SMM control protein annotation, profiling panel (AID 1117). Particulars: alpha-BTX-A647 binding fluorescence, higher = more signal.

The target of experiment [11] is Albumin (Bos taurus) (UniProt P02769). Nature of the experiment: compounds binding labelled BSA control protein – biochemical, small-molecule microarray, Alexa647 label, 635/667 nm fluorescence, artefact control for SMM control protein annotation, profiling panel (AID 1118).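 Further: score merges 667 nm emission intensity and signal-to-noise per printed compound spot.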 The note with it: BSA-A647 binding, fluorescence 635 nm, higher = more signal.
Chain of Albumin (Bos taurus) (P02769 whole entry, looked up): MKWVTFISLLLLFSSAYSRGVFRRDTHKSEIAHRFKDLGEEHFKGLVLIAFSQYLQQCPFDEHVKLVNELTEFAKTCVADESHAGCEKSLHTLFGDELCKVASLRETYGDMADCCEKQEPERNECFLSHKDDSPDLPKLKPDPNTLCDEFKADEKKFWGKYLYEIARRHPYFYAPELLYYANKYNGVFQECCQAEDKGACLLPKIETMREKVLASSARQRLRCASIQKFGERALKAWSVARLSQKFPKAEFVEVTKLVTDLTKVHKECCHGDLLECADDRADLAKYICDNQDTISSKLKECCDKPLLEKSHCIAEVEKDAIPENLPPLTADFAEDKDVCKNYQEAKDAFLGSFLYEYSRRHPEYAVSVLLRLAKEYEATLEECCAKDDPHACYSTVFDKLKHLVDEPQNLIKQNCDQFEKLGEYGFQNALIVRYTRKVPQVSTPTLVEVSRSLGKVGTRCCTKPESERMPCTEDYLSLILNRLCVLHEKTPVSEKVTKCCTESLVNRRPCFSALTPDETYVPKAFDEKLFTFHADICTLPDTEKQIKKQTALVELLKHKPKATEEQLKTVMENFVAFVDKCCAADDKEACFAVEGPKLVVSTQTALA
The nature of experiment [12]: probe aXIP binding to arrayed compounds – biochemical, NeuroSMM set, 635/667 nm fluorescence, primary screen (AID 1119).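 Further: probe is the protein aXip251-270 applied at 1 µg/mL to compound-printed slides; binding of probe to printed compounds measured as 667 nm fluorescence plus signal to noise.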 Particulars: small-molecule microarray, higher = more signal, called active from +8 up or from −8 down.
Experiment [13] can be described thus: probe aNOTCH3 binding on compound microarray – biochemical, small-molecule microarray, 635/667 nm fluorescence, primary screen (AID 1120).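 Further: probe is a biotin-tagged antibody raised against NOTCH3 rather than NOTCH3 protein; score merges spot fluorescence near 667 nm with spot signal to noise.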 The note with it: higher = more signal.
Experiment [14] in a line: probe aNOTCH2 binding on compound microarray – biochemical, small-molecule microarray, 635/667 nm fluorescence, primary screen (AID 1121).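 Further: score merges feature fluorescence read at 667 nm with its signal to noise.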 The note with it: higher = more signal.
For experiment [15], the target named is Carbonic anhydrase 2 (Homo sapiens) (UniProt P00918). Nature of the experiment: compounds binding carbonic anhydrase 2 – biochemical, small-molecule microarray, Alexa647-labelled CAII, profiling panel (AID 1122). The note with it: CAII-A647 binding fluorescence, higher = more signal.
Experiment [16] can be described thus: COS7 lysate on small-molecule microarray, probe aHis, 635 nm (AID 1123).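 Further: z-score combines 667nm fluorescence intensity with signal-to-noise per printed compound spot.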 The note with it: COS7 cell lysate, fluorescence, higher = more signal.
Experiment [17] in a line: probe aLAP1 signal on lysate-treated microarray – cell lysate, small-molecule microarray, COS7 lysate, primary screen (AID 1124).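 Further: lysate comes from COS7 cells expressing LAP1 and is applied at 0.3 µg/mL; score merges spot fluorescence near 667 nm with signal-to-noise over triplicate slides.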 The note with it: probe aLAP1, fluorescence, higher = more signal.
For experiment [18], the system named is Sam68 (KHDRBS1). Nature of the experiment: compounds binding KHDRBS1 protein – biochemical, small-molecule microarray, 635 nm fluorescence, primary screen (AID 1125).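 Further: score merges 667 nm channel intensity with signal to noise over triplicate slides.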 Particulars: higher = more signal.
The subject of experiment [19] is Chordin-like protein 2 (CHRDL2). Nature of the experiment: compounds binding chordin-like 2 – biochemical, small-molecule microarray, 635 nm fluorescence, primary screen (AID 1126).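 Further: printed compound slides probed with Chrdl2 protein at 4 µg/mL for 1 h at 4 C; score merges 667 nm emission intensity with signal to noise over three replicate slides.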 Particulars: fluorescence 635 nm, higher = more signal.
Experiment [20] addresses Concanavalin-A (Canavalia ensiformis) (UniProt P02866). Nature of the experiment: compounds binding concanavalin A lectin – biochemical, small-molecule microarray, Alexa647 label, 635 nm, artefact control for SMM control protein annotation, primary screen (AID 1127).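 Further: z combines 667 nm emission intensity with signal-to-noise across three replicate slides.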 Particulars: ConA-A647 binding fluorescence, higher = more signal.

Chain of Left-right determination factor 2 (Homo sapiens) (O00292 whole entry, looked up): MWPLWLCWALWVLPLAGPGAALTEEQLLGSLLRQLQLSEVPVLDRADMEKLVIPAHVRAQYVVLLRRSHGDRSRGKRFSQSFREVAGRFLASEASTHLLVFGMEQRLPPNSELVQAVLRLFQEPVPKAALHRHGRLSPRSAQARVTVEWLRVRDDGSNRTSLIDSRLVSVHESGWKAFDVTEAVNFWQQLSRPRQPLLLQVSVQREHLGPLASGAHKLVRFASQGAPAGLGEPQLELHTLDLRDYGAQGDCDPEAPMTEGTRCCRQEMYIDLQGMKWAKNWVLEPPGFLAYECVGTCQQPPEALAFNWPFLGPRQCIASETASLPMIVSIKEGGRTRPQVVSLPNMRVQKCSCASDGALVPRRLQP
Chain of Alpha-bungarotoxin (Bungarus multicinctus) (P60615 whole entry, looked up): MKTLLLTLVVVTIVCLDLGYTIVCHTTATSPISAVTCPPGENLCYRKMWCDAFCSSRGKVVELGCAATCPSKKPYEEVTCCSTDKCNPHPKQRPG
Chain of Concanavalin-A (Canavalia ensiformis) (P02866 whole entry, looked up): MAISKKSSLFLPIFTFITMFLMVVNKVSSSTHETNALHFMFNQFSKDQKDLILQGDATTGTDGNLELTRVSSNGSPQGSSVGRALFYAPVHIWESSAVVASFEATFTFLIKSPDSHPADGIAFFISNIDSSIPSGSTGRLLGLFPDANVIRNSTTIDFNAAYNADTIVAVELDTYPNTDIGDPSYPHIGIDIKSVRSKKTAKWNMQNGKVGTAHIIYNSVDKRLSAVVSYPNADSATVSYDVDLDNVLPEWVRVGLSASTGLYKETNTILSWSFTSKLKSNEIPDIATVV

`O=C1NC(=O)C2C1C=CC(C(O)c1ccc(-c3ccccc3)s1)N2Nc1ccccn1` (stereo not given): the composite z-score in [1] was -1.13; in experiment [3], 0.18; in experiment [4] it was 0.0183; in [5], 0.0403; in [6], 0.0746; in experiment [7], -0.0961. In addition, the composite z-score in experiment [8] is -0.0545; in experiment [9] it was 2.8; in experiment [10], 0.435; in [11], 0.781; in experiment [13], -0.115; in experiment [14], 0.11. Further, the composite z-score was 0.91 in experiment [15]; 0.978 in [16]; 1.22 in experiment [17]; 0.105 in experiment [18]; 0.398 in [19]; 0.83 in experiment [20]. This compound yielded a z-score in experiment [2] of -0.684. The composite Z-score in [12] was -1.39 (inactive).
On to `NC(=O)NCC#Cc1ccc2c(c1)[C@]1(C(=O)N2)[C@H](c2ccc(OCCO)cc2)N2[C@H](c3ccccc3)[C@H](c3ccccc3)OC(=O)[C@H]2[C@@H]1C(=O)N1CCCCCCC1`, for which the composite z-score stood at 1.46 in [1]; 1.73 in experiment [3]; 2.77 in experiment [4]; 1.2 in experiment [5]; 1.38 in experiment [6]; 0.565 in experiment [7]. Moreover, the composite z-score in experiment [8] worked out at 3.11; in experiment [9], 4.35; in [10] it was 1.77; in experiment [11], 0.435; in experiment [13] it was 2.08; in experiment [14], 1.13. The composite z-score in [15] was 0.894; in experiment [16] it was 2.81; in experiment [17], 0.669; in experiment [18], 1.23; in [19], 1.13; in experiment [20], 1.14. The same compound yielded a z-score in [2] of -1.02. In addition, the composite Z-score in [12] is 5.46 (inactive).
Regarding `C[N+](C)(C)CCCCCCNC(=O)[C@H]1C[C@H]2C(=O)N3CCC[C@H]3C(=O)N2[C@H]1c1cccc(OCCO)c1`, the composite z-score in experiment [1] is 0.809; in experiment [3], 1.46; in experiment [4] it was -0.205; in experiment [5] it was -1.14; in [6] it was -0.135; in experiment [7] it was 0.171. Also, the composite z-score in experiment [8] is -0.381; in [9], 1.67; in [10] it was 0.0895; in experiment [11], -0.564; in experiment [13], 0.398; in experiment [14], -0.0135. For the same compound, the composite z-score in experiment [15] amounted to 0.662; in [16], 1.73; in [17], 0.787; in [18] it was 0.976; in experiment [19] it was 1.03; in [20] it was 1.15. This compound registered a z-score in experiment [2] of 0.609. Moreover, the composite Z-score in experiment [12] was 0.491 (inactive).
Regarding `CCCC[C@H]1OB(O)C[C@H]2C1=C(COc1ccccc1)Cn1c(=O)n(-c3ccccc3)c(=O)n12`, the composite z-score in [1] was 1.03; in experiment [3], 0.375; in experiment [4], 0.292; in experiment [5], -0.0404; in experiment [6], -0.186; in [7], -0.16. The composite z-score in [8] was -0.555; in experiment [9], 0.654; in [10], -0.334; in experiment [11], 0.196; in experiment [13], 0.0705; in experiment [14] it was -0.114. Moreover, the composite z-score in [15] was 0.247; in [16] it was 1.1; in experiment [17] it was 0.0367; in experiment [18] it was 1.14; in experiment [19], 0.357; in [20], 0.501. The z-score in experiment [2] was -0.917. Also, the composite Z-score in experiment [12] is 0.131 (inactive).
In the case of `C=CCC(OC(C)=O)[C@@H]1[C@@H](N(Cc2cc3ccccc3o2)C(=O)Cc2ccc(OC)cc2)c2cc(OCCCO)ccc2N1C(=O)c1ccc(-c2ccccc2)cc1` (stereo not given in full), the composite z-score in experiment [1] was 0.0962; in experiment [3], -0.214; in experiment [4], -0.365; in [5] it was 0.468; in experiment [6] it was -0.0767; in experiment [7] it was -0.147. The composite z-score is -0.23 in [8]; -0.113 in experiment [9]; 0.0856 in experiment [10]; 0.0023 in [11]; 0.111 in experiment [13]; 0.0098 in experiment [14]. Also, the composite z-score was -0.137 in [15]; -0.338 in [16]; -0.0843 in experiment [17]; -0.494 in [18]; 0.224 in experiment [19]; -1.15 in experiment [20]. This compound also displayed a z-score in experiment [2] of -0.71. For the same compound, the composite Z-score in experiment [12] was -0.287 (inactive).
For `CCOC(=O)C[C@H]1[C@H](OC(=O)c2cc3ccccc3oc2=O)[C@@H](NC(=O)c2ccc3ccccc3n2)c2cc(OCCCO)ccc2N1C(=O)c1ccc2ccccc2n1`, the composite z-score in [1] was 0.412; in experiment [3] it was 1.09; in experiment [4], -0.145; in experiment [5], -0.36; in experiment [6], 0.172; in experiment [7], 0.01. In addition, the composite z-score in experiment [8] was -0.158; in [9] it was 0.816; in [10], 0.214; in [11] it was -0.407; in experiment [13], 0.255; in [14] it was -0.0294. Also, the composite z-score in experiment [15] came out at 0.312; in experiment [16], 0.32; in [17], 0.129; in experiment [18], 0.539; in [19], 0.572; in experiment [20], 0.862. Besides, the z-score in experiment [2] is -2.04. Besides, the composite Z-score in experiment [12] was 0.581 (inactive).
